Rows were chosen to be rich in hits. Some 5.4% of all compounds tested hit in one or more screens of this group.
Mdm2-MdmX inh: inhibitors of human Mdm2-MdmX association, primary screen, cell-based, luminescence, split luciferase, SaOS-2, uHTS. SaOS-2 split-luciferase Mdm2/MdmX complementation. inhibition, % at 8 µM. 3% of 330,000 active. AID 485346, 2010;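 active = inhibition of at least 50% at 8 µM in the primary screen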
Target sequence (O15151 whole entry, looked up): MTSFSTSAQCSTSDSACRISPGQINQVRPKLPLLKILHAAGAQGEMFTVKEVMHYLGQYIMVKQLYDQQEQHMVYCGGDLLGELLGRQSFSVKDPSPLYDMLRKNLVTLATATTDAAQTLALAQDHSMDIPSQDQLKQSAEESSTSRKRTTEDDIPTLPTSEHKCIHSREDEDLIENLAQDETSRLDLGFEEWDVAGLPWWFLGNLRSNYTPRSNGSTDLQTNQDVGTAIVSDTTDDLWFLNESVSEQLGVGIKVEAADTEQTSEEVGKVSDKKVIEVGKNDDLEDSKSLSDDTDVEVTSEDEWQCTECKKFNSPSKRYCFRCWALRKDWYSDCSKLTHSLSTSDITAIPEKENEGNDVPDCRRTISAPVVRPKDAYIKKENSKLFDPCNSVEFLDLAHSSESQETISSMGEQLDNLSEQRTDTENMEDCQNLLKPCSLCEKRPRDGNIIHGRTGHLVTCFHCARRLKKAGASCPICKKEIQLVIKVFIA
Target sequence (Q00987 whole entry, looked up): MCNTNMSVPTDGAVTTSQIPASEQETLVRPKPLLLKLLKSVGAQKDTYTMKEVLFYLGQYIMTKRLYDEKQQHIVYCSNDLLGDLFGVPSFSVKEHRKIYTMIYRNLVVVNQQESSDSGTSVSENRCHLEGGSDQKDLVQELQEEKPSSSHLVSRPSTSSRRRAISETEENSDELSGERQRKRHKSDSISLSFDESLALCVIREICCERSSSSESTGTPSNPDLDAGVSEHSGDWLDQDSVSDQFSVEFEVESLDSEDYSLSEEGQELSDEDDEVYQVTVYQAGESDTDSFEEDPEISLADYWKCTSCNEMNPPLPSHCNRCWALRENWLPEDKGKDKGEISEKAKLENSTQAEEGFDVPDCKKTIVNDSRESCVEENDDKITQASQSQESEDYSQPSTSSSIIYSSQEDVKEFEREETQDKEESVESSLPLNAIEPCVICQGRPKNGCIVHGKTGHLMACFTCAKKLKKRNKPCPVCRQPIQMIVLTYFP
MPTP block: mitochondrial permeability transition pore inhibitors, primary screen, biochemical, isolated mouse mitochondria, absorbance; inhibition, % at 10 µM; AID 602449, 2012; Ca2+ swelling absorbance, 30 min; 1.4% of 360,000 active;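 active = inhibition of 50% or more, scaled per plate between neutral and stimulator controls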
Beta apoptosis: inhibitors of cytokine-induced beta cell apoptosis, primary screen, luminescence. AID 435005, 2010. protection from apoptosis, % (no concentration beside the values). 0.8% of 300,000 active. INS-1E cytokine-induced death, ATP luminescence, 48 h; percent of positive-control rescue, neutral wells zero;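 active = Every replicate reaches about 75%, or at least half do and their mean reaches it too, limit read from the data; inconclusive = At least half of replicates reach the limit but their mean does not; inactive = Under half of replicates reach the limit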;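 also: higher means more ATP so stronger rescue from cytokine killing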
SKKanGAS inh: S. pyogenes SKKanGAS growth inhibitors in kanamycin, primary screen, streptokinase expression inhibitor project, SKKanGAS strain, BacTiter-Glo luminescence | AID 1662, 2009 | 1.3% of 300,000 active | 6 h | inhibition, % at 7.5 µM;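 active = mean replicate score, as percent of positive control median, at least 50; inconclusive = mean below 50 but one replicate at or above 50; inactive = mean and every replicate below 50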;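 also: strain carries kanamycin resistance gene driven by streptokinase promoter and grows in 40 µg/ml kanamycin; loss of luminescence reflects streptokinase promoter inhibition or plain growth inhibition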
Calb FLC: C. albicans growth inhibition with fluconazole, primary screen, CaCi-2 strain, Alamar Blue fluorescence; C. albicans CaCi-2 (fluconazole-resistant clinical isolate) + fluconazole, 48 h; growth inhibition, % (test concentration not listed); 0.57% of 300,000 active; AID 1979, 2009;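 active = growth inhibition above about 58% in most replicates, limit read from the data, passing the limit was not always enough; inconclusive = exactly half the replicates above a set limit; inactive = most replicates below a set limit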;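 also: all wells also contain fluconazole at 8 µg/ml as a sub-toxic cotreatment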
CSC inhib: cancer stem cell viability inhibitors, primary screen, luminescence; cancer stem cell-like cells viability; inhibition, % at 7.5 µM; 1.1% of 300,000 active; AID 2717, 2010; in the data active = inhibition above about 75%; inconclusive = no clear call, values can overlap the other calls; tested in HMLE shEcad cells
MPTP counter: fluorescence retest of MPTP screen hits in isolated mitochondria, single concentration. 78% of 5,000 active. AID 624504, 2012. inhibition, % at 10 µM. membrane potential, Rhodamine 123 fluorescence. shares compounds with MPTP block; in the data active = inhibition above about 22%
MPTP swell DR: mitochondrial permeability transition pore inhibitors, dose response, biochemical, absorbance, uHTS hits. shares compounds with MPTP block. isolated mitochondria swelling. IC50, µM. 58% of 780 active. AID 651561, 2012; in the data active = IC50 below about 20 µM
MPTP cs DR: fluorescent counter-screen in isolated mitochondria, dose response, counter-screen for MPTP inhibitor project, biochemical, fluorescence, uHTS hits. shares compounds with MPTP block. isolated mitochondria counterscreen, fluorescence read-out. IC50, µM. 49% of 780 active; in the data active = IC50 below about 80 µM
Each line names hits and unclear results; the compound was inactive in the other large screens (follow-up assays come after a bar, where shown); ! = a repeat was not active.

CCc1nc(N2CCCCC2C(=O)O)c2oc3ccccc3c2n1 (configuration not stated)	none
Cc1[nH]n(-c2ccccc2)c(=O)c1C(c1ccc(O)c([N+](=O)[O-])c1)c1c(C)[nH]n(-c2ccccc2)c1=O	MPTP block 91 | MPTP counter 74
C=CCc1cccc(CNc2nc3ccccc3n2CCC)c1O	MPTP block 51.6, CSC inhib 102.2 | MPTP counter 53.3
CC1CCCCC1NC(=S)Nc1ccc(Cl)cc1Cl (configuration not stated)	MPTP block 93 | MPTP counter 87
CCc1ccccc1NC(=S)NCCSc1ccc(Cl)cc1	MPTP block 94.2, SKKanGAS inh 50.3 | MPTP counter 94.5
Cc1cc(Cl)ccc1NC(=S)NC1CCCC1	none
CCC(CC)NC(=O)Nc1ccc(F)c(Cl)c1	MPTP block 71 | MPTP counter 84
Cc1cc(NC(=O)CSc2nc3ccccc3n2CC(=O)N2CC(C)CC(C)C2)no1 (configuration not stated)	Calb FLC inconclusive (no result: CSC inhib)
COc1ccc(C(C(=O)NC2CCCC2)N(C(=O)c2snc(-c3ccc(F)cc3)c2N)c2ccccc2)cc1 (configuration not stated)	Calb FLC inconclusive
Cc1oc(-c2cc(Cl)cc(Cl)c2)cc1C(=O)NCCc1ccccc1	MPTP block 92.7, SKKanGAS inh 50.6 | MPTP counter 78.5
NNC(=O)c1cc2c(N3CCC(Cc4ccccc4)CC3)ncnc2s1	MPTP block 89.2 | MPTP counter 59.4
CN(C)CC/C=C1/c2ccccc2Sc2ccc(Cl)cc21	MPTP block 94.7! | MPTP counter inactive
COc1cc(N(CCCn2cnc3c(SC)ncnc32)CCCn2cnc3c(SC)ncnc32)cc(OC)c1OC	none (no result: Mdm2-MdmX inh, Beta apoptosis, SKKanGAS inh, Calb FLC, CSC inhib)
Cc1nc2scc(C)n2c(=O)c1S(=O)(=O)NCCc1ccc(Cl)cc1	none
O=C(NC1CCCc2ccccc21)c1ccc2c(c1)OCO2 (configuration not stated)	none
C[C@H]1c2cccc(O)c2C(O)=C2C(=O)C3(O)C(O)=C(C(N)=O)C(=O)[C@@H](N(C)C)[C@@H]3[C@@H](O)[C@@H]21 (some centres not stated)	MPTP block 85 (no result: SKKanGAS inh, Calb FLC) | MPTP counter inactive
C[C@H]1c2cccc(O)c2C(=O)C2C(=O)C3(O)C(=O)C(C(N)=O)C(=O)[C@@H](N(C)C)[C@@H]3[C@@H](O)[C@@H]21 (some centres not stated)	MPTP block 90 (no result: Beta apoptosis, SKKanGAS inh, Calb FLC, CSC inhib) | MPTP counter inactive
Cc1ccc(-n2cc3c(-c4cccc(Br)c4)nnc(C)c3n2)cc1	MPTP block 53.7, SKKanGAS inh 63.8 | MPTP counter inactive | MPTP swell DR inactive | MPTP cs DR 29.4
Cc1cc(C)c(N2CCN(S(=O)(=O)N3CCCCCC3)CC2)c(C)c1	MPTP block 79 (no result: CSC inhib) | MPTP counter inactive | MPTP swell DR inactive | MPTP cs DR 17
Cc1ccc(C(C)NC(=S)NC2CCCCC2)c(C)c1 (configuration not stated)	Calb FLC inconclusive
CCOC(=O)c1c(C(F)(F)C(F)(F)C(F)(F)C(F)(F)F)n[nH]c1C	MPTP block 73.4 (no result: CSC inhib) | MPTP counter 77.9
OC(COc1ccc(Cl)cc1)CN1C2=NCCCN2c2ccccc21 (configuration not stated)	MPTP block 70 (no result: Beta apoptosis) | MPTP counter inactive | MPTP swell DR 18 | MPTP cs DR inactive
CN1CCN(C2Cc3ccccc3Sc3ccc(Cl)cc32)CC1 (configuration not stated)	MPTP block 87.3 (no result: SKKanGAS inh, Calb FLC) | MPTP counter inactive | MPTP swell DR 6.83 | MPTP cs DR 44.8
O=[N+]([O-])c1ccc(/C=N/NC2=NS(=O)(=O)c3ccccc32)cc1	none
CCC(C)NC(=O)Nc1ccccc1F (configuration not stated)	none
O=C(O)c1ccc2c(=O)n3c(nc2c1)/C(=C/c1ccc(Cl)c(Cl)c1)CC3	none
Cc1cc(C(=O)NCC(=O)OCC(=O)N2CCCCCC2)ccc1[N+](=O)[O-]	none
FC(F)(F)c1cccc(NC(=S)Nc2ccc(Cl)c(Cl)c2)c1	MPTP block 81, SKKanGAS inh 96 | MPTP counter 65
CCOc1cc(S(=O)(=O)NCCc2ccc(OC)c(OC)c2)c(OCC)cc1-n1cnnn1	none
COc1ccc(Cn2c(=O)[nH]c3cc(C(=O)N4CCN(c5ccc(OC)cc5)CC4)ccc3c2=O)cc1	none
CCCCc1cc(=O)oc2cc(OC3CCCCC3=O)ccc12 (configuration not stated)	none
N#Cc1c(-c2ccc(Cl)cc2)n(O)c2ccccc12	MPTP block 95.6 (no result: Mdm2-MdmX inh, Beta apoptosis, SKKanGAS inh, Calb FLC, CSC inhib) | MPTP counter 99.6
N#C/C(=N\Nc1ccc(S(=O)(=O)N2CCc3ccccc32)cc1)C(N)=S	MPTP block 99.2, SKKanGAS inh inconclusive | MPTP counter 67.3
Cc1ccccc1NC(=S)NCCSc1ccc(Cl)cc1	MPTP block 91.5 | MPTP counter 85.9
CCOC(=O)c1ccc(NC(=O)CCc2nc(-c3ccccc3Cl)no2)cc1	MPTP block 89.0 | MPTP counter 75.6
CC(C)CC(=O)Nc1ccc(F)c(Cl)c1	none
COCCNCCCCOc1ccccc1-c1ccccc1	none
O=S(=O)(c1cccc(-c2n[nH]c(=S)n2Cc2ccccc2)c1)N1CCOCC1	none
O=C(C[n+]1ccccc1)c1ccc(-c2ccccc2)cc1	none
CCn1c(=O)c([N+](=O)[O-])c(NCCN(C)C)c2ccccc21	none
O=C(C=Cc1ccccc1O)c1ccccc1O	MPTP block 72 (no result: Mdm2-MdmX inh, Beta apoptosis, SKKanGAS inh, Calb FLC, CSC inhib) | MPTP counter 89
Cc1nnsc1C(=O)NC(=O)Nc1ccc(F)c(Cl)c1	MPTP block 59 | MPTP counter 76
O=C(NCc1cccs1)c1csc([C@H]2C[C@H](O)[C@@H](CO)O2)n1	none (no result: Mdm2-MdmX inh, Beta apoptosis, SKKanGAS inh, Calb FLC, CSC inhib)
CCCN1C(=O)/C(=C\C=C2\N(CC)c3ccccc3C2(C)C)SC1=S	none (no result: Mdm2-MdmX inh, Beta apoptosis, CSC inhib)
CN(C)Cc1c(C(=O)N/N=C/c2cccc(OCc3ccccc3)c2)nnn1-c1nonc1N	MPTP block 65 | MPTP counter 80
COc1ccc(-c2nc(N3CCN(C)CC3)sc2-c2ccc(OC)cc2)cc1	MPTP block 74.3 | MPTP counter inactive | MPTP swell DR inactive | MPTP cs DR inactive
CCN(CC)C(=O)CNC(=O)c1nn(-c2ccc(OC)c(Cl)c2)c(=O)c2ccccc12	none
Cc1nn(C)c(C)c1CN(Cc1nc(CCC(C)C)no1)C(C)C	MPTP block 103, Beta apoptosis 94 | MPTP counter 93
O=C(NC(=S)Nc1cccc(C(F)(F)F)c1)c1ccc2nonc2c1	MPTP block 73 | MPTP counter 81
[O-][n+]1c2c(c3c4non(O)c4ccc31)CCCC2	MPTP block 96 (no result: Beta apoptosis, CSC inhib) | MPTP counter 83
CCCS(=O)(=O)NC(=O)C1(C)CCCN(C(=O)c2cccc(OC(F)(F)F)c2)C1 (configuration not stated)	none (no result: Mdm2-MdmX inh, Beta apoptosis, SKKanGAS inh, Calb FLC, CSC inhib)
O=[N+]([O-])c1ccc(S(=O)(=O)Nc2nc3ccccc3nc2Nc2ccccc2)cc1	MPTP block 106, Calb FLC 105 | MPTP counter 86

Compound activity deposited in PubChem by several laboratories.
